In PubChem BioAssay AID1159580 (chemical genetic matrix, 2015):
“And” between values parts separate entries of the source, which are not always exact repeats. Equal entries are not always repeated. Hit rate of the full screen: of about 5,500 compounds, about 2,000 (36%) were called active. Inconclusive results (about 18%) are left out. Rule as the data show it: active = normalized growth mostly below about 0.91 (no sharp cut-off); inconclusive = no clear call, values can overlap the other calls; inactive = mostly above about 0.92. The list shows a part of the results.

Test: chemical genetic growth profiling, strain panel (AID 1159580);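 also: tested at 20 µM; growth read once vehicle control cultures reached saturation at 30 °C; 1 = growth at the plate median or of vehicle wells; lower values mean less growth of the strain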
Settings: growth OD

Measured: normalized growth

CN1C(=O)CCS(=O)(=O)C1c1ccc(Cl)cc1 (stereo unspecified)
inactive: S. cerevisiae deletion strains, locus YJR075W, strain HOC1, stronger effect = lower value 1.04 and 1.02 | S. cerevisiae deletion strains, locus YKL009W, strain mrt4, stronger effect = lower value 1.03 | S. cerevisiae deletion strains, locus YKL068W, stronger effect = lower value 1.01 | S. cerevisiae deletion strains, locus YKL085W, strain MDH1 (second series), stronger effect = lower value 1.01 | S. cerevisiae deletion strains, locus YKL085W, strain MDH1, stronger effect = lower value 1.01 | S. cerevisiae deletion strains, locus YKL160W, strain elf1, stronger effect = lower value 1.02 | S. cerevisiae deletion strains, locus YKL190W, strain CNB1, stronger effect = lower value 1.01 | S. cerevisiae deletion strains, locus YKR001C, strain vps1, stronger effect = lower value 1.01 | S. cerevisiae deletion strains, locus YKR026C, strain gcn3, stronger effect = lower value 0.976 | S. cerevisiae deletion strains, locus YKR091W, strain srl3, stronger effect = lower value 0.984 | S. cerevisiae deletion strains, locus YLL001W, strain dnm1, stronger effect = lower value 0.979 | S. cerevisiae deletion strains, locus YLL026W, stronger effect = lower value 0.999 | S. cerevisiae deletion strains, locus YLL041C, strain sdh2, stronger effect = lower value 0.984 | S. cerevisiae deletion strains, locus YLR027C, strain aat2, stronger effect = lower value 0.998 | S. cerevisiae deletion strains, locus YLR039C, strain RIC1, stronger effect = lower value 1.04 | S. cerevisiae deletion strains, locus YLR058C, strain SHM2, stronger effect = lower value 1.01 | S. cerevisiae deletion strains, locus YLR102C, strain apc9, stronger effect = lower value 1.01 | S. cerevisiae deletion strains, locus YLR113W, strain HOG1, stronger effect = lower value 0.99 | S. cerevisiae deletion strains, locus YLR221C, strain rsa3, stronger effect = lower value 0.978 | S. cerevisiae deletion strains, locus YLR258W, strain gsy2, stronger effect = lower value 0.988 | S. cerevisiae deletion strains, locus YLR262C, strain YPT6 (second series), stronger effect = lower value 0.987 | S. cerevisiae deletion strains, locus YLR262C, strain YPT6, stronger effect = lower value 1.06 | S. cerevisiae deletion strains, locus YLR268W, strain sec22, stronger effect = lower value 1.06 | S. cerevisiae deletion strains, locus YLR320W, strain mms22, stronger effect = lower value 0.939 | S. cerevisiae deletion strains, locus YLR330W, strain CHS5, stronger effect = lower value 1.01 | S. cerevisiae deletion strains, locus YLR342W, strain FKS1 (second series), stronger effect = lower value 1.01 | S. cerevisiae deletion strains, locus YLR342W, strain FKS1, stronger effect = lower value 1.01 | S. cerevisiae deletion strains, locus YLR357W, strain rsc2, stronger effect = lower value 0.954 | S. cerevisiae deletion strains, locus YLR370C, strain arc18, stronger effect = lower value 0.991 | S. cerevisiae deletion strains, locus YLR371W, strain rom2, stronger effect = lower value 1.02 | S. cerevisiae deletion strains, locus YLR384C, strain iki3, stronger effect = lower value 0.996 | S. cerevisiae deletion strains, locus YLR418C, strain cdc73, stronger effect = lower value 1.02 | S. cerevisiae deletion strains, locus YML016C, strain PPZ1, stronger effect = lower value 1.01 | S. cerevisiae deletion strains, locus YML032C, strain rad52, stronger effect = lower value 1.04 | S. cerevisiae deletion strains, locus YML120C, strain ndi1, stronger effect = lower value 0.948 | S. cerevisiae deletion strains, locus YML124C, strain tub3, stronger effect = lower value 1.01 | S. cerevisiae deletion strains, locus YMR058W, strain fet3, stronger effect = lower value 0.979 | S. cerevisiae deletion strains, locus YMR078C, strain ctf18, stronger effect = lower value 1.02 | S. cerevisiae deletion strains, locus YMR125W, strain sto1, stronger effect = lower value 0.982 | S. cerevisiae deletion strains, locus YMR129W, stronger effect = lower value 0.974 | S. cerevisiae deletion strains, locus YMR205C, strain PFK2, stronger effect = lower value 0.947 | S. cerevisiae deletion strains, locus YMR223W, strain ubp8, stronger effect = lower value 1 | S. cerevisiae deletion strains, locus YMR231W, strain pep5, stronger effect = lower value 0.987 | S. cerevisiae deletion strains, locus YMR263W, strain SAP30, stronger effect = lower value 1.02 and 0.996 | S. cerevisiae deletion strains, locus YMR307W, strain GAS1, stronger effect = lower value 1 and 0.99 | S. cerevisiae deletion strains, locus YNL067W, strain RPL9B, stronger effect = lower value 1.03 | S. cerevisiae deletion strains, locus YNL071W, strain lat1, stronger effect = lower value 0.979 | S. cerevisiae deletion strains, locus YNL128W, strain TEP1, stronger effect = lower value 1.03 | S. cerevisiae deletion strains, locus YNL153C, strain GIM3, stronger effect = lower value 1.02 and 0.995 | S. cerevisiae deletion strains, locus YNL175C, strain NOP13, stronger effect = lower value 1.01 | S. cerevisiae deletion strains, locus YNL183C, strain NPR1, stronger effect = lower value 0.883 | S. cerevisiae deletion strains, locus YNL197C, strain WHI3, stronger effect = lower value 1 | S. cerevisiae deletion strains, locus YNL209W, strain ssb2, stronger effect = lower value 0.984 | S. cerevisiae deletion strains, locus YNL224C, strain SQS1, stronger effect = lower value 1 | S. cerevisiae deletion strains, locus YNL233W, strain BNI4, stronger effect = lower value 1.02 | S. cerevisiae deletion strains, locus YNL248C, strain rpa49, stronger effect = lower value 1.03 | S. cerevisiae deletion strains, locus YNL250W, strain rad50, stronger effect = lower value 1.01 | S. cerevisiae deletion strains, locus YNL271C, strain bni1, stronger effect = lower value 1.02 | S. cerevisiae deletion strains, locus YNL298W, strain CLA4, stronger effect = lower value 1.02 | S. cerevisiae deletion strains, locus YNL307C, strain MCK1, stronger effect = lower value 1.01 | S. cerevisiae deletion strains, locus YNL322C, strain KRE1 (second series), stronger effect = lower value 1 | S. cerevisiae deletion strains, locus YNL322C, strain KRE1, stronger effect = lower value 1.01 | S. cerevisiae deletion strains, locus YNR049C, strain mso1, stronger effect = lower value 0.992 | S. cerevisiae deletion strains, locus YNR052C, strain pop2, stronger effect = lower value 1.02 | S. cerevisiae deletion strains, locus YOL006C, strain TOP1, stronger effect = lower value 1.1 | S. cerevisiae deletion strains, locus YOL012C, strain htz1 0.9 | S. cerevisiae deletion strains, locus YOL147C, strain pex11, stronger effect = lower value 1.01 | S. cerevisiae deletion strains, locus YOR001W, strain rrp6, stronger effect = lower value 0.94 | S. cerevisiae deletion strains, locus YOR061W, strain CKA2, stronger effect = lower value 1.01 | S. cerevisiae deletion strains, locus YOR069W, strain VPS5, stronger effect = lower value 1.01 | S. cerevisiae deletion strains, locus YOR070C, strain gyp1, stronger effect = lower value 0.993 | S. cerevisiae deletion strains, locus YOR080W, strain dia2, stronger effect = lower value 0.982 | S. cerevisiae deletion strains, locus YOR083W, strain WHI5 (second series), stronger effect = lower value 1.03 | S. cerevisiae deletion strains, locus YOR083W, strain WHI5, stronger effect = lower value 0.994 | S. cerevisiae deletion strains, locus YOR106W, strain vam3, stronger effect = lower value 1.02 | S. cerevisiae deletion strains, locus YOR136W, strain idh2, stronger effect = lower value 1.01 | S. cerevisiae deletion strains, locus YOR144C, strain elg1, stronger effect = lower value 1.01 | S. cerevisiae deletion strains, locus YOR184W, strain ser1, stronger effect = lower value 1.01 | S. cerevisiae deletion strains, locus YOR231W, strain MKK1, stronger effect = lower value 0.996 | S. cerevisiae deletion strains, locus YOR265W, strain rbl2, stronger effect = lower value 0.982 | S. cerevisiae deletion strains, locus YOR270C, strain vph1, stronger effect = lower value 0.992 | S. cerevisiae deletion strains, locus YOR290C, strain snf2, stronger effect = lower value 1.01 | S. cerevisiae deletion strains, locus YOR316C, strain cot1, stronger effect = lower value 1.01 | S. cerevisiae deletion strains, locus YPL051W, strain arl3, stronger effect = lower value 1.03 | S. cerevisiae deletion strains, locus YPL055C, strain LGE1, stronger effect = lower value 1.05 and 1.03 | S. cerevisiae deletion strains, locus YPL078C, strain atp4, stronger effect = lower value 1.01 | S. cerevisiae deletion strains, locus YPL106C, strain sse1, stronger effect = lower value 0.952 | S. cerevisiae deletion strains, locus YPL240C, strain hsp82, stronger effect = lower value 0.981 | S. cerevisiae deletion strains, locus YPL241C, strain CIN2, stronger effect = lower value 1 and 1.01 | S. cerevisiae deletion strains, locus YPL256C, strain CLN2, stronger effect = lower value 0.956 | S. cerevisiae deletion strains, locus YPR119W, strain clb2, stronger effect = lower value 1.02 | S. cerevisiae deletion strains, locus YPR141C, strain kar3, stronger effect = lower value 1.01 | S. cerevisiae deletion strains, locus YPR163C, strain tif3, stronger effect = lower value 1.02 | S. cerevisiae deletion strains, locus YPR167C, strain met16, stronger effect = lower value 1.01 | S. cerevisiae deletion strains, strain wtn01, stronger effect = lower value 1.03 | S. cerevisiae strains, strain wild type, stronger effect = lower value 1.02
